Measurements reported in the supplement of paper PMC11732987, “Enantioselective OTUD7B fragment discovery through chemoproteomics screening and high-throughput optimisation” (Communications Chemistry, 2025).

Experiments:
Assay in all cases: log2 ratio of Biotin-Ahx-Ub-VS probe labelling (fragment/DMSO); higher = less target engagement (more negative = stronger competition), active = hit call of the paper (q ≤ 0.05, log2 ratio ≤ -1)
Settings in all cases: compound concentration: 200 uM; treatment time: 3 h
[1] = biological target: USP9X (UniProt Q93008)
In short: (§1)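 HEK293T lysate (495 µg per sample, in Tris/CHAPS/IGEPAL buffer with protease inhibitors) was treated in triplicate with fragment at 200 µM or with DMSO for 3 h. It was then treated with Biotin-Ahx-Ub-VS (0.5 µM final) for 1 h. Labelled DUBs were NeutrAvidin-enriched, digested with LysC and trypsin, and run by diaPASEF LC-MS/MS. Spectronaut label-free quantities were global-median-normalised. Values are average log2 ratios fragment/DMSO by unpaired t-test, using proteins with ≥2 unique peptides.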

[2] = biological target: UniProt O00487
In short: as §1

[3] = biological target: UniProt O00507
In short: as §1

[4] = biological target: UniProt P51784
In short: as §1

[5] = biological target: T1, UniProt Q5T2D3
T1 sequence (whole entry): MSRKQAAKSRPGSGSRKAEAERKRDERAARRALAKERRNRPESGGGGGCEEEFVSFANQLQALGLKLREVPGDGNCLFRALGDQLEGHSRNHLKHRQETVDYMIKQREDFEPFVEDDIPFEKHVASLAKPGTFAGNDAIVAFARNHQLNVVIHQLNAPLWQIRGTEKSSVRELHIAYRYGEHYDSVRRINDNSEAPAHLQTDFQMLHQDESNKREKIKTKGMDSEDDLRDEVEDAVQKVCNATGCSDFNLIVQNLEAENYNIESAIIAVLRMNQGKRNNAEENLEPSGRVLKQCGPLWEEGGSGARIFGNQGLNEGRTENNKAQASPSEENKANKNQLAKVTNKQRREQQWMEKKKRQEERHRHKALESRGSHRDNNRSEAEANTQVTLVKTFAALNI
In short: as §1

[6] = biological target: T2, UniProt Q8TE49
T2 sequence (whole entry): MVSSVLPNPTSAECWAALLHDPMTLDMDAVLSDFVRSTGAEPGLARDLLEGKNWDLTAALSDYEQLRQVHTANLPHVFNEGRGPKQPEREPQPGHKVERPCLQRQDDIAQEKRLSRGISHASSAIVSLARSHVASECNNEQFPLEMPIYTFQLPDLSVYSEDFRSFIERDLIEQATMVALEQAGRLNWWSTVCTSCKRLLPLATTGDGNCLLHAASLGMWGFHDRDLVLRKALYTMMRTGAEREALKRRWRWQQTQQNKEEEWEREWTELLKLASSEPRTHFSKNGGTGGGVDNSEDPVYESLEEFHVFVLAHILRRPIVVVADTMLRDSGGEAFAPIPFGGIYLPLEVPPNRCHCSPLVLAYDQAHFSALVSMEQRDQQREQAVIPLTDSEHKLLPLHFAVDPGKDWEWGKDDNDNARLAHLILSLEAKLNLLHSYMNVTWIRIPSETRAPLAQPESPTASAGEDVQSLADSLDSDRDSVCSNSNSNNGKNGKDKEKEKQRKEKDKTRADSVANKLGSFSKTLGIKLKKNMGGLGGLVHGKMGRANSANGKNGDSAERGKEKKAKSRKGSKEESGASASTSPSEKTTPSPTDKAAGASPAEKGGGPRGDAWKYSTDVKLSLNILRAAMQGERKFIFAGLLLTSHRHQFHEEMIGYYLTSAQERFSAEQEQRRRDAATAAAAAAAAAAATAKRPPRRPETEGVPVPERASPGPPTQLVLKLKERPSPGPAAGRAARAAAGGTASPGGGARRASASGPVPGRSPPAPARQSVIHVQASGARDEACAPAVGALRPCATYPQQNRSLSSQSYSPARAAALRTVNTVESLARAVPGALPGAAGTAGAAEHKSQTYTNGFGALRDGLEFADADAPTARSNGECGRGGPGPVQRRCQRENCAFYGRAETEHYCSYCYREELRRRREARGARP
In short: as §1

[7] = biological target: T3, UniProt Q9P2H5
T3 sequence (whole entry): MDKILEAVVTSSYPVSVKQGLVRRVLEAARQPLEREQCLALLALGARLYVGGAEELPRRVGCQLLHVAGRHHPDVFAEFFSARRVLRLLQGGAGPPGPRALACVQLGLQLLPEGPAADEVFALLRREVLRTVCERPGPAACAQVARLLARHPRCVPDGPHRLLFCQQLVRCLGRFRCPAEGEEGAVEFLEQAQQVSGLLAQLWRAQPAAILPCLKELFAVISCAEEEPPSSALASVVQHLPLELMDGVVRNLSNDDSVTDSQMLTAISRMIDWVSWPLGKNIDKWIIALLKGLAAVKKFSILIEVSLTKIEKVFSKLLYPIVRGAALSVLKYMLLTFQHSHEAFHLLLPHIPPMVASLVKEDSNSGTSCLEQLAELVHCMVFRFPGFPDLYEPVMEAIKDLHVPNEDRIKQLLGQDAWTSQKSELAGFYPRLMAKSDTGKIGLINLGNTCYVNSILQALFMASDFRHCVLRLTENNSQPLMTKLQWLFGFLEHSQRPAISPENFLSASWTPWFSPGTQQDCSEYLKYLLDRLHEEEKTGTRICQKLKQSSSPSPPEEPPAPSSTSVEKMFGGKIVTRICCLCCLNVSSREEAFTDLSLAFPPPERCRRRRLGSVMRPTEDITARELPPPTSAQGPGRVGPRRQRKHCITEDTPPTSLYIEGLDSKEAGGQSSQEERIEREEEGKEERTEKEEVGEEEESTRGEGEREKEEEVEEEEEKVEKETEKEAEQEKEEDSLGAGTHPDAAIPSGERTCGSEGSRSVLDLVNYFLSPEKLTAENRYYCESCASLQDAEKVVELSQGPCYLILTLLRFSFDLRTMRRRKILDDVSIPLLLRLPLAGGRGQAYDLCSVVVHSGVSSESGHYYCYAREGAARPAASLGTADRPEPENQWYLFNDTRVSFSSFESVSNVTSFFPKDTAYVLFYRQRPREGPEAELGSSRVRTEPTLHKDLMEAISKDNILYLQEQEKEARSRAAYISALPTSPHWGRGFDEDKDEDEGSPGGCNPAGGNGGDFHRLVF
In short: as §1

[8] = biological target: T4, UniProt Q9UGI0
T4 sequence (whole entry): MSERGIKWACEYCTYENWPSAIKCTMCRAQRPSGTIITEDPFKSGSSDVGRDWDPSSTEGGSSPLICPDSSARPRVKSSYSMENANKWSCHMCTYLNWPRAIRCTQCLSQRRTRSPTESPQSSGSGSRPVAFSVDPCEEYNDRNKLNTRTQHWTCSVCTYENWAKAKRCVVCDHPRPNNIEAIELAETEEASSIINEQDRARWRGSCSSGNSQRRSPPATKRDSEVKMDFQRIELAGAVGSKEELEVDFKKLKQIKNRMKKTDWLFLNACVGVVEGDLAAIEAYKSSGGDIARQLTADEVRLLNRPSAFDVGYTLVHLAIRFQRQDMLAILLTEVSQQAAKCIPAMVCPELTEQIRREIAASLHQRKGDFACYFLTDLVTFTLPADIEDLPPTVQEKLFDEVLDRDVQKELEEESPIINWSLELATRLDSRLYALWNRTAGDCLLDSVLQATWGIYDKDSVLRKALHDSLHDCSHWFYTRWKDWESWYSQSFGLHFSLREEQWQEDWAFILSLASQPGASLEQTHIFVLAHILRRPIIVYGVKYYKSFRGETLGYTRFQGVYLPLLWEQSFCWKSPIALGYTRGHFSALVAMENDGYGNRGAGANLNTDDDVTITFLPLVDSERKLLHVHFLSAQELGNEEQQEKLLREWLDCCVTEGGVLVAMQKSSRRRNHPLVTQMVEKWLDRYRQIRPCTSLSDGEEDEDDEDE
In short: as §1

[9] = biological target: T5, YOD1 (UniProt Q5VVQ6)
T5 sequence (whole entry): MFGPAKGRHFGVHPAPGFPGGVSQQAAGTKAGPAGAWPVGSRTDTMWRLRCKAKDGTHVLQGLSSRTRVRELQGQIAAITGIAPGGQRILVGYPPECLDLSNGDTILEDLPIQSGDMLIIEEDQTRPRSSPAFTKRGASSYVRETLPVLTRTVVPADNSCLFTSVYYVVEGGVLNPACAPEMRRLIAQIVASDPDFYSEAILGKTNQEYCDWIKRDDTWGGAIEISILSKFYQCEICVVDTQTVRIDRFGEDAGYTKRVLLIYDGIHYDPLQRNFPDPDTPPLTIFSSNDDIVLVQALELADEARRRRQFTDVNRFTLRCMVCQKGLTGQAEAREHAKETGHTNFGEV
In short: as §1

Measured: log2 ratio of Biotin-Ahx-Ub-VS probe labelling

UniProt P51784, sequence (P51784 whole entry): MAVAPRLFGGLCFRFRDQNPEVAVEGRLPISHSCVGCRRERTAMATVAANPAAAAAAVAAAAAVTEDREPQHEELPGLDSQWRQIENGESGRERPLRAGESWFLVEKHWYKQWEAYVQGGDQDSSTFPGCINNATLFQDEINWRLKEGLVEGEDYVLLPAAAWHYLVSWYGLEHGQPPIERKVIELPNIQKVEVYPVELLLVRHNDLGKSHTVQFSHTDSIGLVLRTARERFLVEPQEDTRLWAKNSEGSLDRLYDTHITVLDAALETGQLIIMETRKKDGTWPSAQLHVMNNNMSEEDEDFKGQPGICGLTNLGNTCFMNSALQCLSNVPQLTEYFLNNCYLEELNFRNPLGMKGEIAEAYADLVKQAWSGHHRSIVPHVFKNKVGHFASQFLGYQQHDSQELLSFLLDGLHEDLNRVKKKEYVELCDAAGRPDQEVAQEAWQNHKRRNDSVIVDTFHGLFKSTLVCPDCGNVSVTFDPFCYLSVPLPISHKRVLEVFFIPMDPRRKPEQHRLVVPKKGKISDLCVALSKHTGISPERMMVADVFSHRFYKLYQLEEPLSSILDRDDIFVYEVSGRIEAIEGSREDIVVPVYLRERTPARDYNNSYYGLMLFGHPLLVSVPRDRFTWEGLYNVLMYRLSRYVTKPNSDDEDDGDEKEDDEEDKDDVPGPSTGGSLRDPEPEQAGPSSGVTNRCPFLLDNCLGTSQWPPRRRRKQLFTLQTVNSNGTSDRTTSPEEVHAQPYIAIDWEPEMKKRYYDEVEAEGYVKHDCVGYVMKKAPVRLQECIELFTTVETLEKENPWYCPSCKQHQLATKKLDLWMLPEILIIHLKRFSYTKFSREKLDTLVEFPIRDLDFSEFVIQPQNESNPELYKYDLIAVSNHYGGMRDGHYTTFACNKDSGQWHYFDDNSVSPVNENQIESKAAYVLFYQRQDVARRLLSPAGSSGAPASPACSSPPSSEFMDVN
USP9X, sequence (Q93008 whole entry, the tested form may be a part): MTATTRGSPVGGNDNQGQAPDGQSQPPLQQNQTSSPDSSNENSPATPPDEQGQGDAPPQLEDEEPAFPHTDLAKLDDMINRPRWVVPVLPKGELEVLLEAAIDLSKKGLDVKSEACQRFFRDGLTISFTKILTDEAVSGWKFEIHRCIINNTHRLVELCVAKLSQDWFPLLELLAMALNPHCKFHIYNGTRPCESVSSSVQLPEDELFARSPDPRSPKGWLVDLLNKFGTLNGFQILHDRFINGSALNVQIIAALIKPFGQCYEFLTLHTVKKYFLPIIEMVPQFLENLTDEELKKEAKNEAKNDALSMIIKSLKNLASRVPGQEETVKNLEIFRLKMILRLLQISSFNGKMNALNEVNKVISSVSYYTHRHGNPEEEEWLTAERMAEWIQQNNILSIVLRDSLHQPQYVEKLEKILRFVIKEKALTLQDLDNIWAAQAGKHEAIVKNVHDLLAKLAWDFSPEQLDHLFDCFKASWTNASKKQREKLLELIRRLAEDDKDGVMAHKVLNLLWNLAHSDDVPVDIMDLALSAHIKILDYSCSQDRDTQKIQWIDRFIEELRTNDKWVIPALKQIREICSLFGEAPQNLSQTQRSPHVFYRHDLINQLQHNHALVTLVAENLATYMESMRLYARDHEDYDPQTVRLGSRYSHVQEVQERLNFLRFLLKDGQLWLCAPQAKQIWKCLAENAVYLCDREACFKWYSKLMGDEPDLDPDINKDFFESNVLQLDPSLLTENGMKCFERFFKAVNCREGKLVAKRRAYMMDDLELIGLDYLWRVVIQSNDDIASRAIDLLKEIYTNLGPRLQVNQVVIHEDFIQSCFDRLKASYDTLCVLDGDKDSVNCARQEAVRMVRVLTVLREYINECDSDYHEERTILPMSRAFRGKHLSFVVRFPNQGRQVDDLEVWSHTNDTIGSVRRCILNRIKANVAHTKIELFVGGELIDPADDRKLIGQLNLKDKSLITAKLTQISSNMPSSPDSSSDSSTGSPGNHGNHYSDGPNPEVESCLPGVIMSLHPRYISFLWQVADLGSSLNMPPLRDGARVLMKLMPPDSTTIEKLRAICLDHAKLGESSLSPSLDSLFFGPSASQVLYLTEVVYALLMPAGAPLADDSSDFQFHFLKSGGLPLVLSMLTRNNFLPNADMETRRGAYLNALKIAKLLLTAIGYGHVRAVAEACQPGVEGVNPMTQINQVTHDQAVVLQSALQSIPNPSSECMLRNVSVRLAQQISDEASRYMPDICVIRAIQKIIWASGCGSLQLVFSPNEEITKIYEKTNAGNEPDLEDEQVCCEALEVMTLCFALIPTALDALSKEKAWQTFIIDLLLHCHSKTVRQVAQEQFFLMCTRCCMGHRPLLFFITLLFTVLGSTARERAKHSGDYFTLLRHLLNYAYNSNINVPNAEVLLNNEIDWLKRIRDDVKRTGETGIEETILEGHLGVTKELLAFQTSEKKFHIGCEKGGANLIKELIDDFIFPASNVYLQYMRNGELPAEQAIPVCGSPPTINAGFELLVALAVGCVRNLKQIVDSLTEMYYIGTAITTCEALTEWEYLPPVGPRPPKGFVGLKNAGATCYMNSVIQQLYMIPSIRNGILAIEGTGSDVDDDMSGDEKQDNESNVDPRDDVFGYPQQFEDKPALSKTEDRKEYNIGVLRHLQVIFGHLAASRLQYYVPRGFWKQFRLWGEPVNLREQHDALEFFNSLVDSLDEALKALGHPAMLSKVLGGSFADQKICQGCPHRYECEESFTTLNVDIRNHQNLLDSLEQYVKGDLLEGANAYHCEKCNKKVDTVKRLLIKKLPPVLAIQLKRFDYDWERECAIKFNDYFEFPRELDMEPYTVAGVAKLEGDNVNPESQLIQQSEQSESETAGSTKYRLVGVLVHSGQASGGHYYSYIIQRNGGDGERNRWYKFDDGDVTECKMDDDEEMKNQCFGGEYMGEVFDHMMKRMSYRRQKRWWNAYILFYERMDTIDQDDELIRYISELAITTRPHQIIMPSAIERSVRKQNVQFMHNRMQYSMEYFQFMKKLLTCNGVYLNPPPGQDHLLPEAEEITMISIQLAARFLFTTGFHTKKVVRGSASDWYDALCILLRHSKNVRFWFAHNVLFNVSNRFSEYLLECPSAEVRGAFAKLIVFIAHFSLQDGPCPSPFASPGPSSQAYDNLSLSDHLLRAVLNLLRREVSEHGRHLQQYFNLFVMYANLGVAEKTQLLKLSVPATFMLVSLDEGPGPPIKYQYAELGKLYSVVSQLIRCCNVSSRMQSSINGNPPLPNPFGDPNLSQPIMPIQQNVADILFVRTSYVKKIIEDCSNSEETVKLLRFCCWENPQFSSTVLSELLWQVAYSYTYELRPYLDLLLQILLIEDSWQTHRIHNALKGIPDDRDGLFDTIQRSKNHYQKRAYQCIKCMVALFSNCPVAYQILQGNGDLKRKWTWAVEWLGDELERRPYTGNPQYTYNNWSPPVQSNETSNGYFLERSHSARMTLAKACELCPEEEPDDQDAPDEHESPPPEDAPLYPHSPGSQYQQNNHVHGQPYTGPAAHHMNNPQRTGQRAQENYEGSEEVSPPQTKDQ
UniProt O00487, sequence (O00487 whole entry): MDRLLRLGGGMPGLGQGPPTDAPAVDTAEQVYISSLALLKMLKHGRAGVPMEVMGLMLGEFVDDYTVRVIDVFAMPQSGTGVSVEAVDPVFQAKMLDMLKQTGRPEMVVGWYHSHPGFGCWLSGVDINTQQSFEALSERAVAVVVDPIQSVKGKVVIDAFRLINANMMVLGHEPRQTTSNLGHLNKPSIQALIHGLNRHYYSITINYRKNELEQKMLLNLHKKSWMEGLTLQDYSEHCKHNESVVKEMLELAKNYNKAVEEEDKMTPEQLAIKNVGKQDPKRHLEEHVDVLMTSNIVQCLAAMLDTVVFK

COc1ccc(CN(C)C(=O)CCl)cc1
inactive: [1] -0.178 | [2] -0.0169 | [3] -0.339 | [4] 0.00264 | [5] -0.273 | [6] -0.895 | [7] 0.0343 | [8] -0.846 | [9] -0.295
